# Experimental data reported in ChEMBL document CHEMBL2218924, “A broad activity screen in support of a chemogenomic map for kinase signalling research and drug discovery” (Biochem J, 2013).
# Target: Serine/threonine-protein kinase pim-3 (Homo sapiens) (UniProt Q86V86)
# Conditions: at 10 µM
row,Compound,residual activity [%]
1,COc1ccc(CNc2nc(N(CCO)CCO)nc3c2ncn3C(C)C)cc1,88
2,O=C1NC(=O)c2c1c1c3ccccc3[nH]c1c1[nH]c3cc(Br)ccc3c21,14
3,O=C1Nc2ccccc2/C1=C1/Nc2ccccc2/C1=N\OCCC(O)CO (centres undefined),64
4,COc1cccc(-c2cc(=O)c3ccccc3o2)c1N,91
5,CO[C@H]1C[C@@H]2CC[C@@H](C)[C@@](O)(O2)C(=O)C(=O)N2CCCC[C@H]2C(=O)O[C@H]([C@H](C)C[C@@H]2CC[C@@H](O)[C@H](OC)C2)CC(=O)[C@H](C)/C=C(\C)[C@@H](O)[C@@H](OC)C(=O)[C@H](C)C[C@H](C)/C=C/C=C/C=C/1C,93
6,CC(=O)O/N=C1\C(=C2\C(=O)Nc3cc(Br)ccc32)Nc2ccccc21,84
7,O=[N+]([O-])c1ccc(-c2nc(-c3ccc(F)cc3)c(-c3ccncc3)[nH]2)cc1,95
8,COc1cc2ncnc(Nc3ccc(O)c(Br)c3)c2cc1OC,70
9,N#Cc1cnc2cnc(NCc3cccnc3)cc2c1Nc1ccc(F)c(Cl)c1,94
10,Cc1ccc(NC2=CC(=O)c3sc(C)nc3C2=O)cc1,92
11,CC[n+]1c(/C=C/N(C)c2ccccc2)n(-c2ccccc2)c2ccc(-c3nc4ccccc4s3)cc21,107
12,O=c1c2ccccc2[nH]c(=S)n1CCN1CCC(=C(c2ccc(F)cc2)c2ccc(F)cc2)CC1,99
13,COc1ccc(OC)c2c(=S)c3ccccc3[nH]c12,80
14,Cn1cnc2cc3c(Nc4cccc(Br)c4)ncnc3cc21,88
15,NC(=O)c1ccc2[nH]c(-c3ccc(Oc4ccc(Cl)cc4)cc3)nc2c1,83
16,Oc1n[nH]c2nnc(-c3c(-c4ccccc4)nn4ccccc34)cc12,84
17,COc1ccc(C(=O)Nc2sc3c(c2C(N)=O)CCCC3)cc1OC,97
18,COc1cc2ncnc(Nc3ccc(Oc4ccccc4)cc3)c2cc1OC,93

row,Compound,residual activity [%]
1,Nc1cccc(-c2cc3c(Oc4cccc(O)c4)ncnc3[nH]2)c1,91
2,O=Nc1c(-c2c(O)[nH]c3ccccc23)[nH]c2ccccc12,90
3,Cc1nc(-c2ccccc2)c(-c2ccncc2)o1,99
4,CNc1cc2c(Nc3cccc(Br)c3)ncnc2cn1,81
5,O=C1Nc2cc(Br)ccc2/C1=C1/Nc2ccccc2/C1=N\O,81
6,Cc1ccc(S(=O)(=O)/C=C/C#N)cc1,102
7,CC(C)n1cnc2c(NCc3ccccc3)nc(NCCCO)nc21,96
8,CCC(=O)Nc1ccc2ncnc(Nc3cccc(Br)c3)c2c1,85
9,C[C@@H](N)[C@H]1CC[C@H](C(=O)Nc2ccncc2)CC1,99
10,O=C1NC(=O)c2cc(Nc3ccc(F)cc3)c(Nc3ccc(F)cc3)cc21,93
11,CO[C@H]1[C@@H](OC)C[C@H](C)[C@@H](OC)C2=CC(=O)C=C(NC(=O)/C(C)=C/C=C/[C@H](OC)[C@@H](OC(N)=O)/C(C)=C/[C@@H]1C)C2=O,96
12,Oc1ccc(Nc2nc(-c3ccc(Cl)cc3)cs2)cc1,97
13,O=c1cc(-c2cccc3c2Sc2ccccc2S3)oc(N2CCOCC2)c1,85
14,O=C1NC(=O)/C(=C/c2ccc3c(c2)OC(F)(F)O3)S1,41
15,Ic1cccc(CSc2nnc(-c3ccncc3)o2)c1,84
16,Cn1nc2c3c(cccc31)C(=O)c1ccccc1-2,66
17,CC(C)n1cnc2/c(=N/c3cccc(Cl)c3)nc(NCCO)[nH]c21,71

# Target: Serine/threonine-protein kinase PLK1 (Homo sapiens) (UniProt P53350)
# Sequence (P53350 whole entry): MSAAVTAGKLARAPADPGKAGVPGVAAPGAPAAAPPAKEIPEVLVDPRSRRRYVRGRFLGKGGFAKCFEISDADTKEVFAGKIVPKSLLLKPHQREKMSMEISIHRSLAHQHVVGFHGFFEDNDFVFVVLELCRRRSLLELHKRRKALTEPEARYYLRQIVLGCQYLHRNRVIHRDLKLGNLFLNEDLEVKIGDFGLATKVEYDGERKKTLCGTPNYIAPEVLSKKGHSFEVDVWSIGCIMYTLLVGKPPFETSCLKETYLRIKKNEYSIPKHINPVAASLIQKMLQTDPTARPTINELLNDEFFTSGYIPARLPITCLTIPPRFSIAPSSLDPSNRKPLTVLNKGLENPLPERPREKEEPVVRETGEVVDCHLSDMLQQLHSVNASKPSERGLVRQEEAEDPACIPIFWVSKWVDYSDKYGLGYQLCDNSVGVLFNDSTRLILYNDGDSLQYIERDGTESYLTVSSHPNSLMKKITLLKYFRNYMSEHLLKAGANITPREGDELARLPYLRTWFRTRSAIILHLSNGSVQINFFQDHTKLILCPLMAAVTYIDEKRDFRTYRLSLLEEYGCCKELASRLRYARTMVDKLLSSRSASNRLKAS
# Conditions: at 1 µM
row,Compound,residual activity [%]
1,COc1ccc(CNc2nc(N(CCO)CCO)nc3c2ncn3C(C)C)cc1,69
2,O=C1NC(=O)c2c1c1c3ccccc3[nH]c1c1[nH]c3cc(Br)ccc3c21,90
3,O=C1Nc2ccccc2/C1=C1/Nc2ccccc2/C1=N\OCCC(O)CO (centres undefined),72
4,COc1cccc(-c2cc(=O)c3ccccc3o2)c1N,81
5,CO[C@H]1C[C@@H]2CC[C@@H](C)[C@@](O)(O2)C(=O)C(=O)N2CCCC[C@H]2C(=O)O[C@H]([C@H](C)C[C@@H]2CC[C@@H](O)[C@H](OC)C2)CC(=O)[C@H](C)/C=C(\C)[C@@H](O)[C@@H](OC)C(=O)[C@H](C)C[C@H](C)/C=C/C=C/C=C/1C,75
6,CC(=O)O/N=C1\C(=C2\C(=O)Nc3cc(Br)ccc32)Nc2ccccc21,79
7,O=[N+]([O-])c1ccc(-c2nc(-c3ccc(F)cc3)c(-c3ccncc3)[nH]2)cc1,88
8,COc1cc2ncnc(Nc3ccc(O)c(Br)c3)c2cc1OC,64
9,Cc1ccc(NC2=CC(=O)c3sc(C)nc3C2=O)cc1,87
10,CC[n+]1c(/C=C/N(C)c2ccccc2)n(-c2ccccc2)c2ccc(-c3nc4ccccc4s3)cc21,123
11,O=c1c2ccccc2[nH]c(=S)n1CCN1CCC(=C(c2ccc(F)cc2)c2ccc(F)cc2)CC1,104
12,COc1ccc(OC)c2c(=S)c3ccccc3[nH]c12,80
13,Cn1cnc2cc3c(Nc4cccc(Br)c4)ncnc3cc21,105
14,NC(=O)c1ccc2[nH]c(-c3ccc(Oc4ccc(Cl)cc4)cc3)nc2c1,75
15,Oc1n[nH]c2nnc(-c3c(-c4ccccc4)nn4ccccc34)cc12,75
16,COc1ccc(C(=O)Nc2sc3c(c2C(N)=O)CCCC3)cc1OC,94
17,COc1cc2ncnc(Nc3ccc(Oc4ccccc4)cc3)c2cc1OC,74

row,Compound,residual activity [%]
1,Nc1cccc(-c2cc3c(Oc4cccc(O)c4)ncnc3[nH]2)c1,78
2,O=Nc1c(-c2c(O)[nH]c3ccccc23)[nH]c2ccccc12,83
3,Cc1nc(-c2ccccc2)c(-c2ccncc2)o1,92
4,CNc1cc2c(Nc3cccc(Br)c3)ncnc2cn1,99
5,O=C1Nc2cc(Br)ccc2/C1=C1/Nc2ccccc2/C1=N\O,79
6,Cc1ccc(S(=O)(=O)/C=C/C#N)cc1,92
7,CC(C)n1cnc2c(NCc3ccccc3)nc(NCCCO)nc21,89
8,CCC(=O)Nc1ccc2ncnc(Nc3cccc(Br)c3)c2c1,93
9,C[C@@H](N)[C@H]1CC[C@H](C(=O)Nc2ccncc2)CC1,107
10,O=C1NC(=O)c2cc(Nc3ccc(F)cc3)c(Nc3ccc(F)cc3)cc21,95
11,CO[C@H]1[C@@H](OC)C[C@H](C)[C@@H](OC)C2=CC(=O)C=C(NC(=O)/C(C)=C/C=C/[C@H](OC)[C@@H](OC(N)=O)/C(C)=C/[C@@H]1C)C2=O,86
12,Oc1ccc(Nc2nc(-c3ccc(Cl)cc3)cs2)cc1,97
13,O=c1cc(-c2cccc3c2Sc2ccccc2S3)oc(N2CCOCC2)c1,95
14,O=C1NC(=O)/C(=C/c2ccc3c(c2)OC(F)(F)O3)S1,101
15,Ic1cccc(CSc2nnc(-c3ccncc3)o2)c1,72
16,Cn1nc2c3c(cccc31)C(=O)c1ccccc1-2,81
17,CC(C)n1cnc2/c(=N/c3cccc(Cl)c3)nc(NCCO)[nH]c21,30
